According to PubChem BioAssay AID1159580 (chemical genetic matrix, 2015):
Several values for one entry are separate records, joined by “and”; a condition that tells them apart may be missing. Equal entries are not always repeated. Out of some 5,500 compounds screened, about 2,000 (36%) were called active. Roughly 18% stayed inconclusive and do not appear here. Cut-off read from the data, not from the text of the source: active = normalized growth mostly below about 0.91 (no sharp cut-off); inconclusive = no clear call, values can overlap the other calls; inactive = mostly above about 0.92. This is one part of the list.

Assay: chemical genetic growth profiling, strain panel (AID 1159580);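 note: tested at 20 µM; growth read once vehicle control cultures reached saturation at 30 °C; 1 = growth at the plate median or of vehicle wells; lower values mean less growth of the strain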
Settings: S. cerevisiae deletion strains, growth OD

Measured: normalized growth

COC(=O)C[C@H]1C(C)(C)[C@@H](O)[C@@H]2CC3=C4C=C(OC)O[C@@H](c5ccoc5)[C@]4(C)CCC3[C@@]1(C)C2=O (some centres not stated)
inactive: locus YAL021C, strain ccr4, hits give low values 0.996 | locus YAL026C, strain drs2, hits give low values 0.99 | locus YAL030W, strain snc1, hits give low values 1 | locus YBL061C, strain skt5, hits give low values 1.01 | locus YBR009C, strain hhf1, hits give low values 1.01 | locus YBR021W, strain FUR4, hits give low values 1.01 | locus YBR023C, strain chs3, hits give low values 0.997 | locus YBR171W, strain sec66, hits give low values 0.999 | locus YBR229C, strain ROT2, hits give low values 1 | locus YBR231C, strain swc5, hits give low values 1 | locus YBR279W, strain paf1, hits give low values 0.999 | locus YCL011C, strain gbp2, hits give low values 1.01 | locus YCL016C, strain dcc1, hits give low values 0.999 | locus YCL029C, strain bik1, hits give low values 0.978 | locus YCL061C, strain MRC1, hits give low values 1.01 | locus YCL069W, strain vba3, hits give low values 0.983 | locus YCR088W, strain abp1, hits give low values 0.99 | locus YDL005C, strain med2, hits give low values 0.989 | locus YDL035C, strain GPR1, hits give low values 1.01 | locus YDL040C, strain nat1, hits give low values 0.998 | locus YDL074C, strain BRE1, hits give low values 1.02 | locus YDL101C, strain DUN1, hits give low values 1 | locus YDL134C, strain PPH21, hits give low values 1.01 | locus YDL185W, strain tfp1, hits give low values 0.982 | locus YDL192W, strain arf1, hits give low values 0.991 | locus YDR001C, strain nth1, hits give low values 0.992 | locus YDR069C, strain doa4, hits give low values 0.998 | locus YDR101C, strain arx1, hits give low values 1 | locus YDR137W, strain rgp1, hits give low values 1.01 | locus YDR159W, strain sac3, hits give low values 0.998 | locus YDR162C, strain NBP2, hits give low values 0.987 | locus YDR195W, strain ref2 0.962 | locus YDR297W, strain sur2, hits give low values 0.994 | locus YDR318W, strain mcm21, hits give low values 0.995 | locus YDR334W, strain swr1, hits give low values 0.978 | locus YDR335W, strain msn5, hits give low values 0.994 | locus YDR388W, hits give low values 0.985 | locus YDR392W, strain spt3, hits give low values 0.992 | locus YDR502C, strain sam2, hits give low values 0.982 | locus YEL003W, strain gim4, hits give low values 0.994 | locus YEL037C, strain rad23, hits give low values 0.988 | locus YEL061C, strain CIN8 (second series), hits give low values 0.982 | locus YEL061C, strain CIN8, hits give low values 1 | locus YER015W, strain faa2, hits give low values 1 | locus YER016W, strain bim1, hits give low values 1.01 | locus YER110C, hits give low values 0.979 | locus YER111C, strain swi4, hits give low values 1 | locus YER155C, strain BEM2 (second series), hits give low values 1.02 | locus YER155C, strain BEM2, hits give low values 1 | locus YER167W, strain BCK2, hits give low values 1.02 | locus YFR010W, strain ubp6, hits give low values 0.982 | locus YGL078C, strain dbp3, hits give low values 0.984 | locus YGL086W, strain mad1, hits give low values 0.991 | locus YGL167C, strain pmr1, hits give low values 1.01 | locus YGL173C, strain kem1, hits give low values 1 | locus YGL227W, strain vid30, hits give low values 0.983 | locus YGL240W, strain doc1, hits give low values 1.02 | locus YGL248W, strain PDE1, hits give low values 0.999 | locus YGL253W, strain hxk2, hits give low values 0.993 | locus YGR078C, strain PAC10, hits give low values 1 | locus YGR135W, strain pre9, hits give low values 0.976 | locus YGR252W, strain gcn5, hits give low values 0.994 | locus YHR013C, strain ard1, hits give low values 1.01 | locus YHR027C, strain rpn1, hits give low values 0.994 | locus YHR030C, strain SLT2, hits give low values 0.96 | locus YHR079C, strain IRE1 (second series), hits give low values 0.992 | locus YHR079C, strain IRE1, hits give low values 0.968 | locus YHR094C, strain hxt1, hits give low values 0.987 | locus YHR129C, strain ARP1, hits give low values 1 | locus YHR142W, strain chs7, hits give low values 0.977 | locus YHR200W, strain rpn10, hits give low values 0.988 | locus YIL066C, strain RNR3, hits give low values 1.02 | locus YIL073C, strain SPO22, hits give low values 0.981 | locus YIL125W, strain kgd1, hits give low values 0.991 | locus YIR030C, strain dcg1, hits give low values 0.992 | locus YJL092W, strain hpr5, hits give low values 0.993 | locus YJL095W, strain BCK1 (second series), hits give low values 1 | locus YJL095W, strain BCK1, hits give low values 0.996 and 0.97 | locus YJL115W, strain asf1, hits give low values 0.985 | locus YJL129C, strain trk1, hits give low values 0.97 | locus YJL134W, strain LCB3, hits give low values 1.01 | locus YJL154C, strain vps35, hits give low values 0.978 | locus YJL164C, strain tpk1, hits give low values 0.997 | locus YJL166W, strain qcr8, hits give low values 0.995 | locus YJL168C, strain set2, hits give low values 0.983 | locus YJL187C, strain SWE1 (second series), hits give low values 1.01 | locus YJR043C, strain POL32, hits give low values 1.04 | locus YJR066W, strain TOR1, hits give low values 0.92 | locus YKL009W, strain mrt4, hits give low values 0.986 | locus YKL068W, hits give low values 0.996 | locus YKL085W, strain MDH1 (second series), hits give low values 0.975 | locus YKL085W, strain MDH1, hits give low values 0.975 | locus YKL160W, strain elf1, hits give low values 1.01 | locus YKL190W, strain CNB1, hits give low values 1 | locus YKR001C, strain vps1, hits give low values 0.992 | locus YKR026C, strain gcn3, hits give low values 0.972 | locus YKR091W, strain srl3, hits give low values 1 | locus YLL001W, strain dnm1, hits give low values 1 | locus YLL026W, hits give low values 1.01 | locus YLL041C, strain sdh2, hits give low values 1.02 | locus YLR027C, strain aat2, hits give low values 1 | locus YLR039C, strain RIC1, hits give low values 0.935 | locus YLR058C, strain SHM2, hits give low values 1.01 | locus YLR102C, strain apc9, hits give low values 0.987 | locus YLR113W, strain HOG1, hits give low values 0.998 | locus YLR221C, strain rsa3, hits give low values 0.998 | locus YLR258W, strain gsy2, hits give low values 0.993 | locus YLR262C, strain YPT6 (second series), hits give low values 0.959 | locus YLR262C, strain YPT6, hits give low values 0.857 | locus YLR268W, strain sec22, hits give low values 0.997 | locus YLR320W, strain mms22, hits give low values 1 | locus YLR342W, strain FKS1 (second series), hits give low values 1.02 | locus YLR342W, strain FKS1, hits give low values 0.999 | locus YLR357W, strain rsc2, hits give low values 1.01 | locus YLR370C, strain arc18, hits give low values 0.993 | locus YLR371W, strain rom2, hits give low values 0.983 | locus YLR384C, strain iki3, hits give low values 1 | locus YLR418C, strain cdc73, hits give low values 0.962 | locus YML016C, strain PPZ1, hits give low values 1.01 | locus YML032C, strain rad52, hits give low values 1 | locus YML120C, strain ndi1, hits give low values 0.998 | locus YML124C, strain tub3, hits give low values 0.992 | locus YMR058W, strain fet3, hits give low values 1 | locus YMR078C, strain ctf18, hits give low values 0.987 | locus YMR125W, strain sto1, hits give low values 0.993 | locus YMR129W, hits give low values 0.997 | locus YMR205C, strain PFK2, hits give low values 1.02 | locus YMR223W, strain ubp8, hits give low values 0.976 | locus YMR231W, strain pep5, hits give low values 0.997 | locus YMR307W, strain GAS1, hits give low values 1 | locus YNL067W, strain RPL9B, hits give low values 0.997 | locus YNL071W, strain lat1, hits give low values 0.978 | locus YNL183C, strain NPR1, hits give low values 0.938 | locus YNL209W, strain ssb2, hits give low values 0.985 | locus YNL233W, strain BNI4, hits give low values 1.01 | locus YNL248C, strain rpa49, hits give low values 0.97 | locus YNL250W, strain rad50, hits give low values 0.981 | locus YNL271C, strain bni1, hits give low values 0.985 | locus YNL298W, strain CLA4, hits give low values 0.984 | locus YNL307C, strain MCK1, hits give low values 0.98 | locus YNL322C, strain KRE1 (second series), hits give low values 1.01 | locus YNR049C, strain mso1, hits give low values 1 | locus YNR052C, strain pop2, hits give low values 0.979 | locus YOL006C, strain TOP1, hits give low values 1.03 | locus YOL012C, strain htz1 1.17 | locus YOL147C, strain pex11, hits give low values 0.986 | locus YOR001W, strain rrp6, hits give low values 0.989 | locus YOR061W, strain CKA2, hits give low values 1 | locus YOR069W, strain VPS5, hits give low values 1 | locus YOR070C, strain gyp1, hits give low values 0.987 | locus YOR080W, strain dia2, hits give low values 0.992 | locus YOR083W, strain WHI5, hits give low values 1.01 | locus YOR106W, strain vam3, hits give low values 0.98 | locus YOR136W, strain idh2, hits give low values 0.991 | locus YOR144C, strain elg1, hits give low values 0.992 | locus YOR184W, strain ser1, hits give low values 0.994 | locus YOR231W, strain MKK1, hits give low values 0.98 | locus YOR265W, strain rbl2, hits give low values 0.993 | locus YOR270C, strain vph1, hits give low values 0.86 | locus YOR290C, strain snf2, hits give low values 1.03 | locus YOR316C, strain cot1, hits give low values 0.981 | locus YPL051W, strain arl3, hits give low values 1.02 | locus YPL055C, strain LGE1, hits give low values 1.03 | locus YPL078C, strain atp4, hits give low values 0.985 | locus YPL106C, strain sse1, hits give low values 1.02 | locus YPL240C, strain hsp82, hits give low values 0.991 | locus YPL256C, strain CLN2, hits give low values 0.955 | locus YPR119W, strain clb2, hits give low values 0.982 | locus YPR141C, strain kar3, hits give low values 0.98 | locus YPR163C, strain tif3, hits give low values 0.981 | locus YPR167C, strain met16, hits give low values 0.983 | strain wtn01, hits give low values 1
